The campaign covered roughly 97,000 compounds. About 130 (0.13%) were called active. No stated cut-off is given here; in the data, active means inhibition above about 34% (passing the limit was not always enough); inactive means the rest. Shown is part of a subset that was picked to be rich in actives.

Broadly, the inhibition is the drop in the measured response relative to a control, in per cent.

This test deals with Serine/threonine-protein kinase PLK1 (Homo sapiens) (UniProt P53350). The experiment in a line: Plk1 polo box domain binding inhibitors, primary screen, biochemical, fluorescence polarization (AID 693). The following applies: Plk1 PBD phosphopeptide binding, active compounds read high,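 tested at about 20 µM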.
Chain of Serine/threonine-protein kinase PLK1 (Homo sapiens) (P53350 whole entry, looked up, the tested form may be a part): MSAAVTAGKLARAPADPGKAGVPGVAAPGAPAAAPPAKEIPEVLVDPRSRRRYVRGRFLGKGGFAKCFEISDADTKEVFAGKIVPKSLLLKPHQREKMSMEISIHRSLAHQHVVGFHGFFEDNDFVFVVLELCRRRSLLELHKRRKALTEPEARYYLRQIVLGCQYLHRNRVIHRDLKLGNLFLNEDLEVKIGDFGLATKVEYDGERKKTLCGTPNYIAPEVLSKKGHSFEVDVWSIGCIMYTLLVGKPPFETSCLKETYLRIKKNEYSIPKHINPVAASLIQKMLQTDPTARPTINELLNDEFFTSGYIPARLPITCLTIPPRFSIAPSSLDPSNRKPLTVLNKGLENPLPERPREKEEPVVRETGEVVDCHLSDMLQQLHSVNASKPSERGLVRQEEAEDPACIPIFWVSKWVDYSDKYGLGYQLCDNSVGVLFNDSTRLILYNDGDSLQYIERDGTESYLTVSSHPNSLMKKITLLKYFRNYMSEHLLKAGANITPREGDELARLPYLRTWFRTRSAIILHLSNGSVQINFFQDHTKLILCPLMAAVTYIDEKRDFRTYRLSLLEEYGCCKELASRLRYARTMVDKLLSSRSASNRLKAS
With `CS(=O)(=O)N(CC(=O)N1CCN(c2ccc(F)cc2)CC1)C1CCCCC1`, the inhibition was -6.27% (inactive). Consider `O=C(NC1CCCCC1)c1cc([N+](=O)[O-])ccc1N1CCOCC1`, for which the inhibition is 22% (inactive).

With `Cc1ccc(NC(=O)Nc2ccc3oc(C)nc3c2)cc1`, the inhibition was 8.59% (inactive). With `COc1ccc(C(=O)Nc2nc(-c3ccc(OC)cc3)c(-c3ccc([N+](=O)[O-])cc3)s2)cc1` the figure was -2.13% (inactive); with `O=C1/C(=C\Nc2ccccc2)CCN1c1ncccn1`, 13.5% (inactive); with `CCCC(O)(c1ccc(OC)cc1)C(CN(C)C)c1ccccc1` (centres undefined), 3.1% (inactive). The same measure for `Cc1nn(Cc2ccccc2)c2c1C(c1ccccc1)C(C#N)=C(N)O2` (centres undefined): 17% (inactive); for `O=[N+]([O-])c1cccc(-c2nnc3c4ccccc4c4ccccc4n23)c1`: -7.67% (inactive); for `Cc1cccc(COc2ccccc2/C=N/Nc2ccc([N+](=O)[O-])cc2)c1`: 0.38% (inactive). In the case of `Cc1noc(C)c1C(=O)N1CCOCC1`, the inhibition was -11% (inactive).

For the compound `Cc1ccc(Cl)cc1NC(=O)COC(=O)C1CCCCC1`, the inhibition was -19.8% (inactive).

As for `C=C(Cl)COC(=O)C1C2C=CC(C2)C1C(=O)O` (centres undefined), the inhibition was 3.3% (inactive). With `COc1ccc(C2CC(=O)Nc3cc(C)c(C)cc32)c(OC)c1OC` (centres undefined), the inhibition was 3.42% (inactive). As to `COc1ccc(CCNC(=S)NC(=O)/C=C/c2ccc(C)cc2)cc1OC`, the inhibition was -11.8% (inactive). `COc1ccc(S(=O)(=O)Nc2ccc3oc(C)c(C(C)=O)c3c2)cc1`: the inhibition was -17.3% (inactive). The same measure for `Cc1nn(C)cc1/C=C1\CCC/C(=C\c2cn(C)nc2C)C1=O`: -18.6% (inactive); for `COc1cc(OC)c(/C=N/NC(=O)c2ccc([N+](=O)[O-])cc2)cc1Br`: -6.93% (inactive); for `CCOc1ccc(CN2CCCN(C)CC2)cc1`: -6.01% (inactive).

Take `CCC(C)(C)c1ccc(Oc2ccc(NC(=O)COC(=O)C3=COCCO3)cc2)cc1`: the inhibition was 1.77% (inactive).

In the case of `CCS(=O)(=O)Nc1ccc(C2=NN(S(=O)(=O)c3ccc(F)cc3)C(c3ccco3)C2)cc1` (centres undefined), the inhibition is 11% (inactive). With `O=c1c([N+](=O)[O-])cc(C(F)(F)F)cn1Cc1cccc(Cl)c1` the figure was 2.97% (inactive); with `COC(=O)c1ccc(C(=O)OC)c(NC(=S)N2CCCCC2)c1`, -20.3% (inactive); with `Cc1cnc(NC(=O)C2CCCC2)s1`, -23.2% (inactive). Consider `COC(=O)c1c(-c2cccs2)csc1NC(=O)CSc1ncnc2sc(C)c(C)c12`, for which the inhibition is -2.76% (inactive). The same measure for `O=C(CCn1c(SCC(=O)c2ccccc2)nc2ccccc2c1=O)NCc1ccc(F)cc1`: 4.81% (inactive); for `CCCCCCC(=O)Nc1nc(C)c(-c2csc(Nc3cccc(OC)c3)n2)s1`: -14.7% (inactive).

For the compound `Cc1ccc(-n2nc(N)c3c(=O)oc(N(C)C)nc32)cc1`, the inhibition was 13.8% (inactive). The same measure for `COc1ccc(OC)c(-n2nnnc2SCC(=O)Nc2cc(C)ccc2OC)c1`: -6.45% (inactive); for `CCOC(=O)c1sc2nc(SC)nc(-c3ccccc3)c2c1N`: -9.12% (inactive); for `O=C(NCCc1ccccc1)/C(=C\c1ccc([N+](=O)[O-])cc1)NC(=O)c1ccccc1`: 55.4% (active). With `CC(C)OC(=O)c1c(NC(=O)c2ccco2)sc2c1CCCC2` the figure was -34.8% (inactive). The same measure for `CCOc1cc(/C=C2/N=C(c3ccc(C(C)(C)C)cc3)OC2=O)cc(Cl)c1OS(C)(=O)=O`: -6.59% (inactive).

On to `COC(=O)c1ccc(Cc2ccccc2)o1`, for which the inhibition was -14.5% (inactive). `COCCOC(=O)c1sc(=S)n(CCOC)c1N`: the inhibition is -9.37% (inactive). With `O=S(=O)(NCC1OCCc2ccccc21)c1ccccc1` (centres undefined) the figure was -4.11% (inactive). The same measure for `O=C1c2ccccc2C(=O)c2c1cccc2N1CCN(Cc2ccccc2)CC1`: -20.8% (inactive); for `Cc1c(NC(=O)CCCOc2ccccc2)cccc1[N+](=O)[O-]`: 6.93% (inactive).

As for `CCOC(=O)c1cc2n(c1C)-c1ccccc1C2=O`, the inhibition was -27.7% (inactive). With `CCCCNC(=O)c1onc(CSc2cccc(OC)c2)c1C(=O)O` the figure was 25.6% (inactive); with `CCOc1cc(CNCCN(C)C)c(Cl)cc1OCC(=O)NCCc1ccccc1`, 9.84% (inactive). With `N#Cc1nc(-c2ccc(OCc3ccccc3)cc2)oc1NCCCN1CCOCC1` the figure was -11.4% (inactive). Regarding `CC(C)OC(=O)CN1C(=O)C(=O)c2ccccc21`, the inhibition was -13.6% (inactive). With `CN(CC(=O)Nc1cccc2c1CCCC2)S(=O)(=O)c1ccc(Cl)cc1` the figure was -30% (inactive); with `Cc1ccc(NC(=O)N2CCC(O)(c3cccnc3)CC2)cc1`, 2.21% (inactive); with `COc1ccc(-c2oc(/N=C/N3CCCC3)c(C#N)c2-c2ccc(OC)cc2)cc1`, -15.2% (inactive). The same measure for `COc1ccccc1OCc1nc2ccccc2s1`: 7.18% (inactive).

Regarding `O=C(N/N=C/c1ccsc1)c1cc(O)cc(O)c1`, the inhibition was -12.8% (inactive). For the compound `CC(C)(C)C(=O)Nc1ccc(C(=O)N/N=C/c2ccccc2OC(=O)c2ccc(Cl)cc2Cl)cc1`, the inhibition is 44.2% (inactive).

Regarding `C=CCn1c(N)cc(=O)nc1SCC(=O)Nc1cccc2ccccc12`, the inhibition was 15.4% (inactive).

With `COC(=O)c1sccc1NC(=O)CCC1CCCC1`, the inhibition was -8.56% (inactive). For `O=C(CSCc1ccccc1Cl)NNC(=O)c1ccccc1`, the inhibition was -5.03% (inactive). With `CO/N=C(/CS(=O)(=O)c1ccc(Br)cc1)c1ccc(OC)cc1` the figure was 2.77% (inactive); with `O=C(CCc1ccccc1)NCc1cccnc1`, 22.9% (inactive); with `O=C(N/N=C/c1ccc(O)cc1)/C(=C/c1ccc([N+](=O)[O-])cc1)NC(=O)c1ccccc1`, -6.05% (inactive). As for `O=C(Nc1ccc(Cl)cc1)c1cc2nc(C3CC3)cc(C(F)(F)F)n2n1`, the inhibition was 6.19% (inactive). The same measure for `CC(C)Oc1ccc(CCc2n[nH]c(=S)n2Cc2ccccc2)cc1`: -2.84% (inactive); for `O=C(c1ccco1)N1CCN(C(=O)C2CCCN(S(=O)(=O)c3cccc4nsnc34)C2)CC1` (centres undefined): -29.8% (inactive); for `CCOc1cc2[nH]c(=S)n(CCN3CCCCC3C)c(=O)c2cc1OCC` (centres undefined): -2% (inactive). With `Cc1nc2ccccc2c(-c2ccccc2)c1C(=O)c1ccccc1` the figure was -0.63% (inactive). The same measure for `N#Cc1ccccc1CN1C(=O)S/C(=C/c2cccn2-c2cccc(C(=O)O)c2)C1=O`: -6.67% (inactive); for `Cc1nn(C)cc1C(=O)NNC(=S)Nc1ccc(Cl)cc1`: -11.1% (inactive).

`CCN(CC)CCN1C(=O)C(=O)/C(=C(/O)c2cnn(-c3ccccc3)c2C)C1c1cccs1` (centres undefined): the inhibition was -7.79% (inactive). With `CCOC(=O)N1CCN(C(=O)COc2ccc(Cl)cc2C)CC1` the figure was -13.2% (inactive). The same measure for `O=C(Nc1ccc2sc3ccccc3c(=O)c2c1)c1ccccc1Cl`: 6.33% (inactive); for `CC1CCCN(C(C(=O)Nc2ccc(C(C)C)cc2)c2ccc3c(c2)OCO3)C1` (centres undefined): -23.5% (inactive); for `COc1cc(/C=C2/C(=O)ON=C2C)ccc1OCc1ccccc1F`: -10.3% (inactive). The same measure for `Cc1ccc(OC(=O)c2ccccc2C(=O)OCC(F)(F)C(F)F)cc1`: -16.7% (inactive); for `CCOC(=O)C1CSC(CC(=O)Nc2ccc(OCC)cc2)C(=O)N1` (centres undefined): 13.9% (inactive). Consider `COc1ccc(Nc2oc(-c3ccccc3Cl)nc2C#N)cc1`, for which the inhibition was 42.4% (active). For `O=C(Cn1cc(-c2nnnn2-c2ccc(Cl)cc2)c(=O)c2ccccc21)c1ccccc1`, the inhibition is 6.2% (inactive). The same measure for `CCCC(C)C(=O)Nc1ccc(NC(C)=O)cc1` (centres undefined): -14.8% (inactive). In the case of `O=C(CNS(=O)(=O)c1ccc(Br)s1)N1CCN(C(=O)c2ccco2)CC1`, the inhibition is -13% (inactive). With `Cc1nnc(NC(=O)Cn2c(=O)sc3ccccc32)s1` the figure was 12.9% (inactive); with `O=C(CCc1ccc(S(=O)(=O)NC2CCCCC2)cc1)NCc1ccccc1`, 10.4% (inactive).

Turning to `CCC(c1nnnn1C(C)(C)C)N(Cc1cc2cccc(C)c2n2nnnc12)C1CCCC1` (centres undefined), the inhibition is -13.2% (inactive). With `CCCCOc1ccc(N(CC(=O)NCC2CCCO2)C(=O)CCC(=O)Nc2cc(C)ccn2)cc1` (centres undefined) the figure was -5.72% (inactive). With `Cc1noc(/C=C/c2ccco2)c1S(=O)(=O)N1CCC(C(=O)N2CCc3ccccc32)CC1` the figure was -18.1% (inactive); with `CCOC(=O)C(=O)Nc1nc(-c2ccccc2)c(CC)s1`, 12.1% (inactive). The same measure for `Cc1cc(NC(=O)/C=C/C(=O)N(c2ccccc2C)C(C(=O)NC2CCCC2)c2ccc(F)cc2)no1` (centres undefined): -15.6% (inactive); for `COc1cccc(N2CCN(C(=O)Nc3ccc4c(c3)NC(=O)CO4)CC2)c1`: 16.5% (inactive); for `O=c1c2ccccc2nnn1CSc1nnnn1-c1ccccc1`: -3.85% (inactive).

Take `CC(C)CCNC(=O)Cn1c(=O)oc2cc(S(=O)(=O)N3CC(C)CC(C)C3)ccc21` (centres undefined): the inhibition was -16.6% (inactive). With `Cc1cc(C)c(S(=O)(=O)NCC2CCC(C(=O)NCc3ccc4c(c3)OCO4)CC2)c(C)c1` (centres undefined) the figure was -7.41% (inactive). With `O=C(O)C1CC=CCC1C(=O)Nc1ccccc1C(=O)N1CCN(c2ccccc2)CC1` (centres undefined) the figure was 2.13% (inactive); with `COc1ccccc1-c1nc(C#N)c(N2CCC(C(N)=O)CC2)o1`, 33.2% (inactive); with `Nc1ccccc1SCc1cc([N+](=O)[O-])cc2c1OCOC2`, 17.1% (inactive). With `N#CC1=C(N)N(c2ccc(F)cc2)C(=O)C1` the figure was 5.37% (inactive).

Consider `Cn1c(N)c(C(=O)COC(=O)C23CC4CC(CC(C4)C2)C3)c(=O)n(C)c1=O`, for which the inhibition is -3.11% (inactive). The same measure for `O=C(c1ccc(Cl)cc1)c1cnc(Nc2ccccc2)s1`: -14.3% (inactive); for `Cc1ccc(NC(=O)COc2ccc(-n3ccnc3)cc2)cc1Cl`: 2% (inactive); for `Cc1ccc(S(=O)(=O)N(c2cccc(C)c2)C2CCS(=O)(=O)C2)cc1` (centres undefined): -7% (inactive). Consider `Cc1[nH]c(=O)c(C(=O)/C=C/c2ccccc2)c2c1CCCC2`, for which the inhibition was -8.98% (inactive).

For `C/C(=N\NC(=O)c1ccc(C)cc1)C1C(=O)c2ccccc2C1=O`, the inhibition was -15.6% (inactive).

Regarding `COc1ccc(C(C)=O)cc1CN1C(=O)NC2(CCCCC2C)C1=O` (centres undefined), the inhibition is 3.66% (inactive).
